High-throughput results from PubChem BioAssay.
APE1 inh-1: blocks human APE1 abasic DNA cleavage; P27695; recombinant APE1, TAMRA/BHQ-2 abasic DNA cleavage fluorescence; Potency, µM (titrated, usually from 65.8 µM), for inactives: at the top dose activity change, negative = inhibition, most hits filed as inhibitors; 0.35% of 350,000 active; AID 2517;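 note: plate controls were vehicle for no effect and reference inhibitor for full effect; nearly all actives have a fitted effect of over 55% in size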
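APE1 at 0.75 nM preincubated 15 min at room temperature with compound. Reaction then started with 50 nM double-stranded THF-abasic substrate labelled with TAMRA/BHQ-2, and 525/598 nm fluorescence read kinetically. Activity taken as third-minus-first read difference, normalized to DMSO and NSC13755 controls.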
BLM helicase inh: inhibitors of human Bloom syndrome helicase BLM; Potency, µM (titrated, usually from 56.1 µM), inactives show top-dose activity change, negative = inhibition, usual class: inhibitors; 0.2% of 350,000 active; recombinant BLM DNA unwinding, fluorescence dequenching;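 note: plate controls were vehicle for no effect and no enzyme for full effect; nearly all actives have a fitted effect of over 35% in size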
L3MBTL1 block: inhibitors of human L3MBTL1; Q9Y468; AlphaScreen L3MBTL1–H3K9me1 peptide binding; 0.66% of 230,000 active; Potency, µM (top dose mostly 57.1 µM), without a hit: at the top dose activity, negative = inhibition, most hits filed as inhibitors; note: nearly all actives have a fitted effect of over 60% in size
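Displacement of a biotinylated histone H3(1-15) peptide monomethylated at Lys9 (75 nM) from L3MBTL1 (50 nM) was measured by AlphaScreen after a 30 min room-temperature compound incubation; cefsulodin titration served as intraplate control.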
RECQ1 inh: inhibitors of human RECQ1 DNA helicase; P46063; RECQ1 DNA unwinding, red fluorescence kinetic read; Potency, µM (highest dose often 57.3 µM), inactives show top-dose activity, negative = inhibition, actives largely listed as inhibitors; 0.54% of 240,000 active;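 note: plate controls were vehicle for no effect and no enzyme for full effect; nearly all actives have a fitted effect of over 30% in size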
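50 nM RECQ1T1 preincubated 15 min with compound in Tris pH 8.0 buffer with MgCl2, DTT, Tween-20 and 2.5 ug/ml poly(dI-dC); started with 200 nM TAMRA/BHQ-2 forked duplex and 2 mM ATP. Unwinding read as fluorescence (525/598 nm), two reads 2 h apart.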
KDM4E inh: blocks human JMJD2E demethylase activity; B2RXH2; JMJD2E catalytic domain, FDH-coupled NADH fluorescence (FDH is formaldehyde dehydrogenase); Potency, µM (series often up to 57.1 µM), for the others: at the top dose activity change, negative = inhibition, usual class: inhibitors; 1.6% of 230,000 active; active = well fitted inhibition curve with a large enough effect, not every such curve was filed as active; inconclusive = small, poorly fitted or top-dose-only effect, or another doubt; inactive = no such curve, though single readings can be large or run the other way;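 note: 0% = wells with enzyme and -100% = buffer wells without enzyme; nearly all actives have a fitted effect of over 50% in size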
APE1 dye cs: counter-screen for APE1 inhibitors: DNA dye displacement; shares compounds with APE1 inh-1; Potency, µM (titrated, usually from 28.5 µM), for inactives: at the highest dose activity change, negative = inhibition, actives largely listed as inhibitors; 7% of 480 active; DNA fluorescent dye displacement counterscreen, fluorescence;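 note: loss of thiazole orange fluorescence as the dye is displaced from duplex DNA; 0% = ThO with dsDNA and no compound and -100% = ThO without dsDNA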
EndoIV counter: Endo IV (E. coli) inhibition counter-screen | Potency, µM (titrated, usually from 27.1 µM), for the others: top-dose activity change, negative = inhibition, hits mostly inhibitors | shares compounds with APE1 inh-1 | 4% of 560 active | E. coli Endo IV, fluorogenic AP-site DNA cleavage;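 note: plate controls were uninhibited enzyme wells for no effect and no enzyme buffer wells for full effect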
APE1 inh-2: APE1 (human) endonuclease inhibition, confirmation; shares compounds with APE1 inh-1; purified APE1, fluorogenic abasic-site DNA cleavage; Potency, µM (doses to about 57.1 µM), inactives show at the top dose activity change, negative = inhibition, usual class: inhibitors; 44% of 750 active; AID 2572; note: nearly all actives have a fitted effect of over 30% in size
APE1 FP inh: APE1 (human) DNA binding inhibition, fluorescence polarization; shares compounds with APE1 inh-1; APE1 binding to TAMRA-labelled double-stranded DNA, fluorescence polarization displacement; Potency, µM (titrated, usually from 28.5 µM), for the others: at the highest dose activity, negative = inhibition, usual class: inhibitors; 7% of 480 active; AID 2573
Starred values were filed as active, the others as inactive; [ ] = dose if it differs, or a comment. The sample as a whole holds a higher share of hits than the screen did. Unless noted, calls come from the whole dose curve; as a rule, active = well fitted curve in the direction sought with a large enough effect; inconclusive = small, poorly fitted or top-dose-only effect, or another doubt; inactive = no such curve, though single readings can be large; an effect the other way counts as inactive or inconclusive. Unless noted, % is set by controls: 0 for no effect and ±100 for the full control effect; potency is the fitted concentration of half-maximal effect.

`N#C/C(=C/c1cccn1-c1cccc(C(=O)O)c1)c1ccc(F)cc1` gave APE1 inh-1 25.1µM*, BLM helicase inh -13.8%, L3MBTL1 block inconclusive, RECQ1 inh -0.8%, KDM4E inh 7.7%, APE1 dye cs 6.7%, EndoIV counter 12.0%, APE1 inh-2 inconclusive and APE1 FP inh -22.6%.
Cc1cc(C)nc(NC(=NCCc2c[nH]c3ccccc23)NC(=O)C(C)(C)C)n1 was read as APE1 inh-1 -3.0%, BLM helicase inh -9.9%, L3MBTL1 block 5.5%, RECQ1 inh -2.6% and KDM4E inh -7.5%.
Screening c1ccc(N2N=C(c3cccs3)CC2c2ccco2)cc1 (centres undefined) returned APE1 inh-1 -5.7%, BLM helicase inh -8.5%, L3MBTL1 block 165.9%, RECQ1 inh inconclusive and KDM4E inh inconclusive.
NC(=O)c1oc2ccccc2c1NC(=O)c1nc2ccccc2s1 was read as APE1 inh-1 -1.6%, BLM helicase inh -12.6%, L3MBTL1 block -0.6%, RECQ1 inh -2.4%, KDM4E inh inconclusive and APE1 inh-2 inconclusive.
For CC(=O)c1nn(-c2cccc(Br)c2)cc1C(=O)c1ccccc1 the results were APE1 inh-1 inconclusive, BLM helicase inh -2.7%, L3MBTL1 block -0.2%, RECQ1 inh inactive, KDM4E inh 4.5%, APE1 dye cs -7.3%, EndoIV counter 7.2%, APE1 inh-2 -7.2%[24.4 µM] and APE1 FP inh 3.9%.
Cc1ccccc1C(=O)NC(CC(C)C)C(=O)OCc1cc(=O)n2cc(Br)ccc2n1 (centres undefined) was read as APE1 inh-1 -1.2%, BLM helicase inh 5.6%, L3MBTL1 block 5.8%, RECQ1 inh -2.1% and KDM4E inh -29.7%.
O=C(CCCN1C(=O)c2ccccc2C1=O)Nc1c2c(nc3c1CCC3)CCC2 was read as APE1 inh-1 2.3%, BLM helicase inh -1.1%, L3MBTL1 block 41.6%, RECQ1 inh inactive and KDM4E inh 6.3%.
CCC(C)C(=O)OCC1(c2ccc(C)cc2OC(=O)C(C)C)CO1 (centres undefined) was read as APE1 inh-1 inconclusive, BLM helicase inh -12.1%, RECQ1 inh -13.7%, KDM4E inh -8.2%, APE1 dye cs inconclusive, EndoIV counter -9.2%, APE1 inh-2 11.2µM* and APE1 FP inh inconclusive.
Screening COc1ccc(OC)c(/C=C2\S/C(=N/NC(=O)c3ccc4ccccc4c3)NC2=O)c1 returned APE1 inh-1 4.4%, BLM helicase inh -27.9%, L3MBTL1 block -7.4%, RECQ1 inh -12.7% and KDM4E inh inconclusive.
Screening Cc1noc(C)c1-c1ccc2ncnc(NCc3cccs3)c2c1 returned APE1 inh-1 14.1µM*, BLM helicase inh -8.6%, RECQ1 inh 3.5%, APE1 dye cs inconclusive, EndoIV counter -52.5%[57.1 µM], APE1 inh-2 31.6µM* and APE1 FP inh 35.9%[57.1 µM].
`CCCCOC(=O)N1CCOCCOCCOCC1` gave APE1 inh-1 2.3%, BLM helicase inh -0.8%, L3MBTL1 block 4.6%, RECQ1 inh -10.2% and KDM4E inh 9.3%.
For COc1ccc2nc(N3CCCCC3)c(C#N)cc2c1 the results were APE1 inh-1 -2.6%, BLM helicase inh -8.6%, L3MBTL1 block 226.7%, RECQ1 inh -2.8%, KDM4E inh inconclusive and APE1 inh-2 inconclusive.
`COc1ccc2c(c1)c(=O)oc1cc(OCC(=O)NC3CCCCC3)ccc12` gave APE1 inh-1 11.2µM*, BLM helicase inh -14.1%, L3MBTL1 block inconclusive, RECQ1 inh -13.4%, KDM4E inh inconclusive, APE1 dye cs -10.6%, EndoIV counter -2.1%, APE1 inh-2 5.62µM* and APE1 FP inh -29.5%.
COc1cc(-c2coc3cc(OC)c(OC)c(OC)c3c2=O)cc(OC)c1OC was read as APE1 inh-1 -0.6%, BLM helicase inh 4.1%, RECQ1 inh -2.5% and KDM4E inh 1.6%.
For Cc1cc(O)ccc1C1(c2ccc(O)cc2C)OC(=O)c2ccccc21 the results were APE1 inh-1 2.9%, BLM helicase inh -9.0%, L3MBTL1 block -3.4%, RECQ1 inh -10.1% and KDM4E inh 2.5%.
Screening CCCn1c(=O)c2c(nc3n2CCN3c2ccc(C)cc2)n(C)c1=O returned BLM helicase inh 1.8%.
For COc1ccc(/C=N/NC(=O)Cn2cnc3c2c(=O)n(C)c(=O)n3C)c(OC)c1OC the results were APE1 inh-1 2.4%, BLM helicase inh -1.0%, L3MBTL1 block 9.8%, RECQ1 inh -6.4% and KDM4E inh 0.6%.
O=Cc1ccc2oc3nc4n(c(=O)c3c(=O)c2c1)CCCS4 was read as APE1 inh-1 inconclusive, BLM helicase inh 28.2µM*, RECQ1 inh 12.6µM*, KDM4E inh -24.4% and APE1 inh-2 31.6µM*.
`OCC1OC([S-])[C@H](O)C(O)C1O.[Au+]` (some centres undefined) gave BLM helicase inh inconclusive, RECQ1 inh -4.0%, KDM4E inh inconclusive, EndoIV counter 11.0%[57.1 µM] and APE1 inh-2 12.6µM*.
COc1cc(OC)c2c(c1O)OC(c1ccccc1)CC2=O (centres undefined) was read as APE1 inh-1 7.94µM*, BLM helicase inh -17.8%, L3MBTL1 block inconclusive, RECQ1 inh 12.6µM*, KDM4E inh -28.0%, APE1 dye cs 7.5%, EndoIV counter inconclusive, APE1 inh-2 inconclusive and APE1 FP inh 12.6µM*.
N#Cc1ccc(-c2nc3cc(Cl)ccc3c(=O)n2O)cc1 was read as APE1 inh-1 -4.3% and BLM helicase inh -0.5%.
